Bioassay records (PubChem BioAssay)
Only some compounds are listed: those with a hit (about 6.8% of all), similar ones and a draw of the others.
MK inhibit: inhibitors of Streptococcus pneumoniae mevalonate kinase | inhibition, % at 10 µM | AID 555 | purified MK, PK/LDH-coupled NADH absorbance 340 nm | 0.48% of 65,000 active;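 active = ranked among the strongest by inhibition in the single 10 µM screen, a fixed top-ranked set picked for dose follow-up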
Autofluor 339: intrinsic fluorescence of library compounds, ex339/em460 – biochemical, MLSMR library, data from DPM-DC assay, artefact control, profiling panel; compound autofluorescence, ex339/em460 nm, NADH buffer; active compounds read high; 1 = no-compound wells, NADH background; fluorescence fold increase at 10 µM; 5.5% of 65,000 active; AID 709;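 active = at 10 µM, mean starting fluorescence two-fold or more over control wells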;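 note: signal is the first read of a kinetic run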
DPM-DC inhibit: blocks S. pneumoniae diphosphomevalonate decarboxylase. purified DPM-DC, PK/LDH coupled NADH fluorescence. calls only at 10 µM. 0.49% of 65,000 active;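 active = the 320 compounds with the highest percent inhibition in the single-dose primary screen, excluding strongly autofluorescent ones, cut at about 32% in these data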;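 note: kinetic rate of NADH fluorescence loss reporting ADP formed by the decarboxylase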
NADH enzymes: inhibition of NAD/NADH coupling enzymes, library profiling | 0.02% of 65,000 active | AID 774 | IC50, µM (series often up to 10 µM), for the others: top-dose inhibition | coupled PK/LDH NADH assays, four targets;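 active = single-dose screening hits from any of four coupled enzyme assays that gave an IC50 when retested across doses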;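 note: the DPM-DC format reads NADH fluorescence rather than 340 nm absorbance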
A340 absorber: compounds absorbing at 340 nm | compound absorbance at 340 nm, fold over control | fold change at 10 µM | 65,000 tested, under 10 active;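 active = at 10 µM dose, initial 340 nm absorbance at least 2 fold that of control wells; inactive = change under 2 fold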;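 note: initial absorbance extrapolated from kinetic A340 decline of NADH oxidation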
Spn PMK inh: S. pneumoniae PMK inhibition. inhibition, % at 10 µM. AID 539. purified PMK, PK/LDH-coupled NADH absorbance 340 nm. 0.49% of 65,000 active;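 active = top-ranked compounds by inhibition in the single 10 µM screen, taking a fixed number of the strongest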;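 note: 0% = full reaction with DMSO carrier and 100% = background rate without enzyme reaction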
* hit, by the source's call.

CCOC(=O)C1CCCN(C(=O)c2cc3c(=O)n4cccc(C)c4nc3n2C)C1 (centres undefined) was read as MK inhibit 3, Autofluor 339 3.4*, NADH enzymes 2%, A340 absorber 1 and Spn PMK inh 12.
For CCc1nc2ccccc2n1Cc1cc(=O)n2cc(C)ccc2n1 the results were MK inhibit 0, Autofluor 339 3.4*, DPM-DC inhibit inactive, NADH enzymes 10%, A340 absorber 1.1 and Spn PMK inh 16.
CCOC(=O)c1sc2nc3c(cc2c1N)COC(C)(C)C3 was read as MK inhibit 8, Autofluor 339 1.5, DPM-DC inhibit inactive, NADH enzymes 5%, A340 absorber 1 and Spn PMK inh 2.
CCc1ccccc1NC(=O)c1cnc2scc(C)n2c1=O was read as MK inhibit 1, Autofluor 339 1.1, DPM-DC inhibit inactive, NADH enzymes 5%, A340 absorber 1.2 and Spn PMK inh 9.
CCOC(=O)CSc1nc(N)c(C#N)c(-c2ccc(OC)cc2)c1C#N was read as MK inhibit 13, Autofluor 339 1.1, DPM-DC inhibit inactive, NADH enzymes 7%, A340 absorber 1 and Spn PMK inh 7.
`N#Cc1c(N)n(CCCN2CCOCC2)c2nc3ccccc3nc12` gave MK inhibit 4, Autofluor 339 3.9*, NADH enzymes 5%, A340 absorber 1 and Spn PMK inh 6.
For CCn1c2c(c3cc(C(=O)O)ccc31)CCCC2=O the results were MK inhibit 18, Autofluor 339 2.6*, DPM-DC inhibit active, NADH enzymes 21%, A340 absorber 1.2 and Spn PMK inh 9.
`Nc1ccc2nn(-c3cccc4ccccc34)nc2c1` gave MK inhibit 2, Autofluor 339 2.2*, NADH enzymes 2%, A340 absorber 1.1 and Spn PMK inh 1.
COCCCNC(=O)CCC(=O)Nc1ccc2nc(N3CCOCC3)cc(C)c2c1 was read as MK inhibit 9, Autofluor 339 4.7*, NADH enzymes 9%, A340 absorber 1.1 and Spn PMK inh 8.
Clc1cccc(Cl)c1COc1ccccn1 was read as MK inhibit 8, Autofluor 339 1.1, DPM-DC inhibit inactive, NADH enzymes 5%, A340 absorber 1 and Spn PMK inh 6.
For COc1cccc(/C=N/n2c(SC)nnc2-c2ccccc2)c1OC the results were MK inhibit 1, Autofluor 339 2.1*, NADH enzymes 1%, A340 absorber 1.1 and Spn PMK inh 0.
CCSc1nc(N2CCOCC2)c2c(c1C#N)CCCC2 was read as MK inhibit 7, Autofluor 339 1.1, DPM-DC inhibit inactive, NADH enzymes 7%, A340 absorber 0.99 and Spn PMK inh 4.
`Cc1cc(C)nc(SCc2nnc(SCC(=O)Nc3cc(C(F)(F)F)ccc3Cl)o2)n1` gave MK inhibit 1, Autofluor 339 1.1, DPM-DC inhibit inactive, NADH enzymes 3%, A340 absorber 1 and Spn PMK inh 7.
CCOc1ccc2nc(NCCCNS(=O)(=O)c3ccccc3)c(C#N)cc2c1 was read as MK inhibit 4, Autofluor 339 2.3*, DPM-DC inhibit inactive, NADH enzymes 10%, A340 absorber 1.1 and Spn PMK inh 10.
`O=c1[nH]c(-c2cccnc2)nc2ccccc12` gave MK inhibit 0, Autofluor 339 1.1, DPM-DC inhibit inactive, NADH enzymes 1%, A340 absorber 1 and Spn PMK inh 3.
`O=c1oc2c(CN3CCOCC3)c(O)c(Cl)cc2c2c1CCC2` gave MK inhibit 6, Autofluor 339 3.8*, NADH enzymes 8%, A340 absorber 1.1 and Spn PMK inh 9.
For N#CCCn1c(-c2nonc2NC(=O)c2ccccc2Cl)nc2ccccc21 the results were MK inhibit 11, Autofluor 339 1.6, DPM-DC inhibit inactive, NADH enzymes 7%, A340 absorber 0.99 and Spn PMK inh 9.
c1ccc(CCNc2ncnc3nc[nH]c23)cc1 was read as MK inhibit 0, Autofluor 339 1.1, DPM-DC inhibit inactive, NADH enzymes 3%, A340 absorber 1.1 and Spn PMK inh 5.
For CC(NC(=O)c1ccco1)C(c1cccs1)N1CCOCC1 (centres undefined) the results were MK inhibit 8, Autofluor 339 1.1, DPM-DC inhibit inactive, NADH enzymes 3%, A340 absorber 1 and Spn PMK inh 0.
Cc1nc2ccccc2n1-c1nc(-c2ccco2)cc(C(F)(F)F)n1 was read as MK inhibit 3, Autofluor 339 1.8, DPM-DC inhibit inactive, NADH enzymes 5%, A340 absorber 1.1 and Spn PMK inh 13.
`Cc1ccc(-c2cc(C(F)(F)F)c(C#N)c(SCCC#N)n2)o1` gave MK inhibit 8, Autofluor 339 3.7*, NADH enzymes 5%, A340 absorber 1.1 and Spn PMK inh 2.
Screening CN(c1ccc(Cl)cc1)c1cc(=O)n(C)c2ccccc12 returned MK inhibit 2, Autofluor 339 1.3, DPM-DC inhibit inactive, NADH enzymes 3%, A340 absorber 1.1 and Spn PMK inh 5.
For CCn1cc(C(=O)N2CCCc3ccccc32)c2cc(OC)c(OC)cc2c1=O the results were MK inhibit 7, Autofluor 339 1, DPM-DC inhibit inactive, NADH enzymes 2%, A340 absorber 1.1 and Spn PMK inh 0.
Screening Oc1ccc(C(=S)N2CCCCC2)cc1Cl returned MK inhibit 0, Autofluor 339 1, DPM-DC inhibit inactive, NADH enzymes 0%, A340 absorber 1.1 and Spn PMK inh 1.
`Cc1cccn2c(=O)c3cc(C(=O)NCC4CCCO4)n(C)c3nc12` (centres undefined) gave MK inhibit 7, Autofluor 339 5*, NADH enzymes 9%, A340 absorber 1.1 and Spn PMK inh 11.
For CCCNC(=O)c1c(N)n(-c2cc(OC)cc(OC)c2)c2nc3ccccc3nc12 the results were MK inhibit 2, Autofluor 339 2.5*, NADH enzymes 4%, A340 absorber 1 and Spn PMK inh 17.
For O=C(Nc1ccc2c(c1)CCC2)C1COc2ccccc2O1 (centres undefined) the results were MK inhibit 0, Autofluor 339 2.1*, DPM-DC inhibit inactive, NADH enzymes 8%, A340 absorber 1 and Spn PMK inh 15.
